FH mod – Identification of activators of human fumarate hydratase by quantitative high-throughput screening. Fumarate hydratase, mitochondrial (Homo sapiens), P07954. FH coupled MDH/diaphorase resazurin fluorescence, 15 min. Potency, µM (titrated, usually from 79.9 µM), most hits filed as inhibitors. 0.22% of 54,000 active; also: the screen sought activators but most active calls are inhibition curves; nearly all actives have a fitted effect of over 45% in size
Target sequence (P07954 whole entry, looked up): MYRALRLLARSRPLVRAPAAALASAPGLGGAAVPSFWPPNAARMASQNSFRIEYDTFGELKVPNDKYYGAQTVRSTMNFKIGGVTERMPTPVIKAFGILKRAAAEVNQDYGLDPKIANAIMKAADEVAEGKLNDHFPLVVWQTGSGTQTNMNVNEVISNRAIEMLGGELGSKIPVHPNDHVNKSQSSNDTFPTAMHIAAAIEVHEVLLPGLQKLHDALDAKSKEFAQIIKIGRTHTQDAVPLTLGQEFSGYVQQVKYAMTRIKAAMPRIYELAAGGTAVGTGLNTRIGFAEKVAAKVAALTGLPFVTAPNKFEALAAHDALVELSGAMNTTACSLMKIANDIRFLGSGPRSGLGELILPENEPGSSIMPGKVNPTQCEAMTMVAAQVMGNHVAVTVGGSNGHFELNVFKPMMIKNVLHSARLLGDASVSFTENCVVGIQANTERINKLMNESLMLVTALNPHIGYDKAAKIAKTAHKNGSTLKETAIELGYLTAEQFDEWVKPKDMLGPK
HTT-AS act – Primary qHTS for Identification of Small Molecule Activators of Huntingtin-Antisense Promoter Activity | 0.24% of 48,000 active | Potency, µM (series often up to 57.5 µM), usual class: activators | HEK293 HTT-AS promoter firefly luciferase reporter, 24 h; response scale: percent change from vehicle, -100% = no light; also: nearly all actives have a fitted effect of over 55% in size
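HEK293 cells carrying firefly luciferase reporters were seeded at 2,500 per well in Opti-MEM and cultured for 24 h. They were then treated with compounds at up to 57.5 uM final for 24 h at 37 degrees C before Dual-Glo luminescence readout.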
HTT promoter inh – Primary qHTS for Identification of Small Molecule Inhibitors of Huntingtin Promoter Activity; AID 1508623, 2021; 0.93% of 48,000 active; HEK293 HTT promoter firefly luciferase reporter, 24 h; Potency, µM (top dose mostly 57.5 µM), usual class: inhibitors; also: nearly all actives have a fitted effect of over 50% in size
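Firefly luciferase signal from promoter-reporter HEK293 cells was scaled between vehicle (0%) and zero RLU (-100%). Compounds were tested at final concentrations of up to 57.5 uM over 24 h at 37 degrees C. PTC124 at 50 uM final served as control inhibitor.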
Each line names hits and unclear results; the compound was inactive in the other large screens; ! = not confirmed by another sample. Hits are enriched below; roughly 1.3% of the tested compounds scored in any of these assays. Calls follow the shape of the dose curve; as a rule, active = well fitted curve in the direction sought with a large enough effect; inconclusive = small, poorly fitted or top-dose-only effect, or another doubt; inactive = no such curve, though single readings can be large; an effect the other way counts as inactive or inconclusive.

Cc1ccc2nc(-c3ccccn3)c(Nc3ccccc3C)n2c1	FH mod inconclusive, HTT promoter inh 35.5µM
Cc1ccccc1Nc1c(-c2cccc(N(C)C)c2)nc2ccc(Br)cn12	HTT-AS act 11.2µM
COc1cc(CN(C(=O)COc2ccc(C)cc2)c2ccccn2)cc(OC)c1OC	HTT promoter inh inconclusive
N#C/C(=C\c1ccc(-c2ccc(Cl)c(C(=O)O)c2)o1)c1nc2ccccc2[nH]1	FH mod 39.8µM
COc1cc(CN(C(=O)COc2ccc(Br)cc2)c2ccccn2)cc(OC)c1OC	HTT promoter inh 31.6µM
NNc1nncc2ccccc12	HTT-AS act 7.69µM
COc1ccc2c(c1O[C@H]1CCNC1)CCC2	none (no result: HTT-AS act, HTT promoter inh)
CC(=O)O[C@H]1[C@H](O[C@H]2CC[C@]34C[C@]35CC[C@]3(C)[C@@H]([C@@]6(C)CC[C@@H](C(C)(C)O)O6)[C@@H](O)C[C@@]3(C)[C@@H]5C[C@H](O[C@@H]3O[C@H](CO)[C@@H](O)[C@H](O)[C@H]3O)[C@H]4C2(C)C)OC[C@@H](OC(C)=O)[C@@H]1O	none (no result: HTT-AS act, HTT promoter inh)
COc1cccc(Cn2cnc3c2c(=O)n(C)c(=O)n3C)c1	HTT promoter inh 14.1µM
CCCc1nnc(NC(=O)Nc2ccccc2Cl)s1	HTT-AS act 3.55µM
NCc1c[nH]c(=S)n1[C@@H]1CCc2c(F)cc(F)cc2C1	none (no result: HTT-AS act, HTT promoter inh)
N#C/C(=C\c1ccc(OCc2ccc(Cl)cc2Cl)cc1)c1nc2ccccc2[nH]1	none
Cc1nc2cc(-c3ccccc3)nn2c(C)c1CCC(=O)N1CCN(c2ccccc2)CC1	HTT promoter inh 2.51µM
C/C=C/c1ccc(O)c(OC)c1	FH mod inconclusive
COc1ccc(-c2cc3nc(C)c(CCC(=O)N4CCN(c5ccccc5)CC4)c(C)n3n2)c(OC)c1	none
Cn1c(=O)c2c(ncn2CCO)n(C)c1=O	none
Cc1nc2cc(-c3cccc(F)c3)nn2c(C)c1CCC(=O)N1CCN(c2ccc(F)cc2)CC1	FH mod inconclusive, HTT promoter inh inconclusive
Oc1cc(O)cc(/C=C/c2ccc(O)c(O)c2)c1	FH mod 3.55µM! (no result: HTT-AS act, HTT promoter inh)
CC1(C)CCCC2(C)C1C(=O)C=C(C(=O)O)C2(O)C(=O)O (stereo unspecified)	none (no result: HTT-AS act, HTT promoter inh)
N#C/C(=C\c1ccc(-c2ccc(C(=O)O)cc2)o1)c1nc2ccccc2[nH]1	FH mod 28.2µM, HTT-AS act inconclusive
CC1(CO)CCCC2(C)C3COC(=O)C3=CC(O)C12 (stereo unspecified)	none (no result: HTT-AS act, HTT promoter inh)
Cc1cccc(N2CCN(c3ncnc4onc(-c5ccc(F)cc5)c34)CC2C)c1 (stereo unspecified)	HTT promoter inh inconclusive
Fc1ccc(Nc2c(-c3ccccn3)nc3ccc(Cl)cn23)cc1	none
CC(C)C(C(=O)N(C)C(C)C(N)=O)N(C)C(=O)C1CCCN1C(=O)/C=C/C=C/C(O)C(C)O (stereo unspecified)	none (no result: HTT-AS act, HTT promoter inh)
Nc1c2ccccc2nc2ccccc12	HTT promoter inh inconclusive
CNC(=O)[C@H]1O[C@@H](n2cnc3c(NCc4ccc(N)cc4)ncnc32)[C@H](O)C1O (stereo partly specified)	none (no result: HTT-AS act, HTT promoter inh)
Cc1nc2cc(-c3ccc(Cl)cc3)nn2c(C)c1CCC(=O)N1CCN(c2ccccc2)CC1	HTT promoter inh 1µM
O=c1ccn(C2OC(CO)C(O)C2O)c(=O)[nH]1 (stereo unspecified)	none (no result: HTT-AS act, HTT promoter inh)
COc1ccc(C2=NC3(CCCCCC3)N(CC(=O)Nc3cccc(Cl)c3)C2=O)cc1	HTT promoter inh 31.6µM
C[C@@H]1CCC2C(C)(C)[C@H](O)CC[C@]2(C)[C@@]12Cc1c(O)cc3c(c1O2)CNC3=O (stereo partly specified)	none (no result: HTT-AS act, HTT promoter inh)
CCc1ccccc1NC(=O)Nc1nnc(N2CCCC2)s1	none
COc1ccc(Br)cc1S(=O)(=O)NC(=O)/C=C/c1ccccc1Cc1ccc2ccccc2c1	FH mod 20µM (no result: HTT-AS act, HTT promoter inh)
Cc1cccc(N2CCN(c3ncnc4onc(C)c34)CC2C)c1 (stereo unspecified)	HTT promoter inh 12.6µM
COc1cc(NC(=O)CN2C(=O)C(c3ccc(Cl)cc3)=NC23CCCCC3)cc(OC)c1	HTT promoter inh inconclusive
CCNC(=O)c1ccc2c(c1)sc1nc(-c3cccc(OC)c3)cn12	FH mod inconclusive, HTT-AS act inconclusive
CC1(C)CCCC2(C)C1C(O)C=C(CO)C2(O)C(=O)O (stereo unspecified)	none (no result: HTT-AS act, HTT promoter inh)
COc1ccc(C(=O)Nc2ccccc2)cc1S(=O)(=O)Nc1ccc(Br)cc1	none
Cc1ccc2nc(/C(C#N)=C/c3ccc(-c4cccc(Cl)c4)o3)[nH]c2c1	none
COc1cccc(-c2cn3ncsc3n2)c1	HTT-AS act 2.51µM

Source: PubChem BioAssay
